Reference: PubChem BioAssay (Tox21)
Unmarked numbers belong to inactive results. Results filed as inconclusive are left out. Entries that show only a call come without a potency. Active and inactive are the calls of the source. Unless noted, calls come from the whole dose curve; as a rule, active = well fitted curve in the direction sought with a large enough effect in the repeat runs; inconclusive = weak or mixed curves; inactive = no such curve, though single readings can be large; an effect the other way counts as inactive or inconclusive.

Columns and labels:
[1] = qHTS assay to identify small molecule antagonists of the TGF-beta/Smad signaling pathway - cell viability counter screen (AID 1346824); note: nearly all actives have a fitted effect of over 50% in size
Procedure, shortened: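 SBE-bla HEK 293T cells were plated overnight at 37 C, then given compounds in DMSO plus TGF-beta1 (added as 0.25 ng/mL solution) for 5 hr. After the bla read, CellTiter-Glo was added to the same wells and luminescence read after 30 min at room temperature.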

[2] = qHTS assay to identify small molecule agonists of the TGF-beta/Smad signaling pathway - cell viability counter screen (AID 1346829); note: top concentration of the series differs between compounds; nearly all actives have a fitted effect of over 45% in size
Procedure, shortened: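 Same-well cytotoxicity: CellTiter-Glo added after the 2 hr room-temperature beta-lactamase substrate step, luminescence measured 30 min later; cells had 5 hr of compound at 37 C.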

[3] = qHTS assay to identify small molecule agonists of the TGF-beta/Smad signaling pathway (AID 1346859; active = well fitted activation curve with a large enough effect in the signal ratio in the repeat runs, not every such curve was filed as active; the % refers to the signal ratio; note: series mostly up to about 77 µM)
Procedure, shortened: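 Each well held 4,000 SBE-bla HEK 293T cells incubated overnight before compound addition; 5 hr later the cleavable FRET substrate went on for 2 hr at room temperature, and fluorescence was read at two emissions.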

[4] = target: Thyrotropin-releasing hormone receptor (Homo sapiens) (UniProt P34981); test: qHTS assay to identify small molecule antagonists of the thyrotropin-releasing hormone receptor (TRHR) signaling pathway (AID 1346877; active = well fitted inhibition curve with a large enough effect in the repeat runs, not every such curve was filed as active; note: series mostly up to about 51 µM)
Sequence of Thyrotropin-releasing hormone receptor (Homo sapiens) (P34981 whole entry, looked up): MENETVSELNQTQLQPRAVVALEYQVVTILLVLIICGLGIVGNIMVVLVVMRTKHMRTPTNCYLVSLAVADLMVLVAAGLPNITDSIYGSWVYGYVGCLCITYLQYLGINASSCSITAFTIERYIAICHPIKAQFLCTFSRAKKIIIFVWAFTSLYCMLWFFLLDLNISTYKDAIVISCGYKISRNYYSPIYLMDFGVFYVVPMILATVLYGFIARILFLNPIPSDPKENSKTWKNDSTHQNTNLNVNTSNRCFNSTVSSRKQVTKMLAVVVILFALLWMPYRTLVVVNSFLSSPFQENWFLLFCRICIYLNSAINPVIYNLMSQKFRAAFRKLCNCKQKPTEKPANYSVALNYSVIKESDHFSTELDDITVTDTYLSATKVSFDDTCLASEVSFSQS
Procedure, shortened: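 Antagonist mode: after a 5 min room-temperature compound exposure, cells were stimulated with 1 nM (final) TRH. Dye-loaded TRHR-HEK293 cells were used, and calcium-dependent fluorescence was followed for 3 min, with 15-point titrations run in triplicate.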

[5] = target: Thyrotropin-releasing hormone receptor (Homo sapiens) (UniProt P34981); test: qHTS assay to identify small molecule agonists of the thyrotropin-releasing hormone receptor (TRHR) signaling pathway (AID 1346891; calls by dose curve; note: series mostly up to about 58 µM)
Procedure, shortened: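 Screening of agonists relied on calcium signalling in HEK293 cells expressing human TRHR: dye loading 2 h at 37 °C preceded compound addition and a 3-min fluorescence time course.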

[6] = Caspase-3/7 induction in HepG2 cells by small molecules, qHTS assay (AID 1346978); note: nearly all actives have a fitted effect of over 15% in size
Procedure, shortened: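 Wild-type HepG2 cells (2,000/well) were settled 5 h at 37 C, 5% CO2, then exposed to compounds in DMSO for 17 h. Caspase-3/7 activity was read by luminescence 30 min after adding Caspase-Glo 3/7 reagent at room temperature.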

[7] = Caspase-3/7 induction in CHO-K1 cells by small molecules, qHTS assay (AID 1346980); note: nearly all actives have a fitted effect of over 15% in size
Procedure, shortened: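 Wild-type cells were seeded at 1,500 per well and settled 5 hr at 37 C, 5% CO2, then exposed to DMSO-dissolved compounds for 17 hr. Caspase-Glo 3/7 reagent was added, and luminescence was read after 30min at room temperature.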

[8] = target: Nuclear receptor subfamily 1 group I member 2 (Homo sapiens) (UniProt O75469); test: Human pregnane X receptor (PXR) small molecule agonists, qHTS assay (AID 1346982); note: nearly all actives have a fitted effect of over 35% in size; note: potency is the fitted concentration of half-maximal effect
Sequence of Nuclear receptor subfamily 1 group I member 2 (Homo sapiens) (O75469 whole entry, looked up): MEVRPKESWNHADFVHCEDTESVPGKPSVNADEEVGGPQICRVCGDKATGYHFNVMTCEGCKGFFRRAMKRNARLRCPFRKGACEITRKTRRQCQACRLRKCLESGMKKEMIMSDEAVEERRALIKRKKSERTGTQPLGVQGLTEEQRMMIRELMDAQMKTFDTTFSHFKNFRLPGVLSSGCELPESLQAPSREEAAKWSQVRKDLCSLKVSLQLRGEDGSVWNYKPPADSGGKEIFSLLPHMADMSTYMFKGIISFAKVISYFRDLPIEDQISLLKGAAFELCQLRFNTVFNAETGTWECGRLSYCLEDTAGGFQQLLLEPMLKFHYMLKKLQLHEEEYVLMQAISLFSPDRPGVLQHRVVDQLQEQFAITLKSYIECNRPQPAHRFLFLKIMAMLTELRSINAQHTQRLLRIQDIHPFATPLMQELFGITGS
Procedure, shortened: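 Agonist mode: luminescence from ONE-Glo after 24 h compound exposure at 37C in HepG2 cells carrying hPXR-responsive CYP3A4 luciferase, plated in charcoal-stripped serum medium 5 h beforehand.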

[9] = target: Nuclear receptor subfamily 1 group I member 2 (Rattus norvegicus) (UniProt Q9R1A7); test: Rat pregnane X receptor (rPXR) activation by small molecules, qHTS assay (AID 1346983); details: rPXR luciferase reporter cells, One-Glo luminescence, 24 h; stronger effect = higher value; note: nearly all actives have a fitted effect of over 20% in size
Sequence of Nuclear receptor subfamily 1 group I member 2 (Rattus norvegicus) (Q9R1A7 whole entry, looked up): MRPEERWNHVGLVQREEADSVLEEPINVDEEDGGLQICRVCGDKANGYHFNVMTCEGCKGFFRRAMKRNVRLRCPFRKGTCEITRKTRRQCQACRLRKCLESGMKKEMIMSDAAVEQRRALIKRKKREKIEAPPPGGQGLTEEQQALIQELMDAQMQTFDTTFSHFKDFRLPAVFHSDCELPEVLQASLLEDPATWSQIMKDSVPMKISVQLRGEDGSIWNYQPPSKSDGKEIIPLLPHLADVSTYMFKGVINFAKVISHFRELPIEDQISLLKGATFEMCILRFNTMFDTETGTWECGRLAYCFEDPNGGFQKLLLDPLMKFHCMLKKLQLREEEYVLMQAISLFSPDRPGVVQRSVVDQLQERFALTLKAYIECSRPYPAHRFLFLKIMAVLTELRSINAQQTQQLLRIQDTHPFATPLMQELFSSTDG
Procedure, shortened: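 Cell-based rPXR luciferase reporter assay, 2,000 cells per well, rested 5hr at 37 C before compound addition in DMSO, then 24 hr at 37 C. One-Glo reagent was added and luminescence read after 30 min at room temperature.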

[10] = target: Nuclear receptor subfamily 1 group I member 2 (Homo sapiens) (UniProt O75469); test: CYP3A4 induction through human pregnane X receptor (PXR) by small molecules, qHTS assay (AID 1346984); note: nearly all actives have a fitted effect of over 40% in size; note: potency is the fitted concentration of half-maximal effect
Procedure, shortened: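 Read-out is luminescence after One-Glo addition, following a 3 hr, 37C incubation with Luciferin-IPA CYP3A4 substrate (3uM final). Before that, compounds were on DPX-2 cells (HepG2 co-transfected with PXR element plus CYP3A4-promoter luciferase) for 24 hr at 37C.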

[11] = target: Cytochrome P450 2D6 (Homo sapiens) (UniProt P10635); test: Cytochrome P450 Family 2 Subfamily D Member 6 (CYP2D6) small molecule antagonists: luciferase reporter qHTS assay (AID 1671196); note: nearly all actives have a fitted effect of over 50% in size; note: potency is the fitted concentration of half-maximal effect
Sequence of Cytochrome P450 2D6 (Homo sapiens) (P10635 whole entry, looked up): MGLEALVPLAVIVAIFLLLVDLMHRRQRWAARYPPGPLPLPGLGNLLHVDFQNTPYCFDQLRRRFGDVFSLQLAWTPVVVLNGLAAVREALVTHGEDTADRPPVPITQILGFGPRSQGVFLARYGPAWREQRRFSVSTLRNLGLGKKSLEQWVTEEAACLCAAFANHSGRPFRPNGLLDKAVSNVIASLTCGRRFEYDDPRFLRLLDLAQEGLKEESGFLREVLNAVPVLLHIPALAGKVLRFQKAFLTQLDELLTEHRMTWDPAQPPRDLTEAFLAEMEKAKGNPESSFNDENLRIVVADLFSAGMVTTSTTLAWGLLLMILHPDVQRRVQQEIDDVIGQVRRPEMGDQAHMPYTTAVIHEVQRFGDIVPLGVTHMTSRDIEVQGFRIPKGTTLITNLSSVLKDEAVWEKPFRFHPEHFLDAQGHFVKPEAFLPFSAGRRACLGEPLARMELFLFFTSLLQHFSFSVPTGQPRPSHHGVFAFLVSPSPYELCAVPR
Procedure, shortened: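 CYP2D6 activity was followed as luminescence from its luciferin product after a 1 h NADPH-driven reaction at room temperature. Enzyme-substrate mix and compound were pre-incubated for 10 min, and the signal was read 20 min after adding detection reagent.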

[12] = target: Cytochrome P450 2C9 (Homo sapiens) (UniProt P11712); test: Cytochrome P450 Family 2 Subfamily C Member 9 (CYP2C9) small molecule antagonists: luciferase reporter qHTS assay (AID 1671198); note: series mostly up to about 120 µM; nearly all actives have a fitted effect of over 50% in size
Sequence of Cytochrome P450 2C9 (Homo sapiens) (P11712 whole entry, looked up): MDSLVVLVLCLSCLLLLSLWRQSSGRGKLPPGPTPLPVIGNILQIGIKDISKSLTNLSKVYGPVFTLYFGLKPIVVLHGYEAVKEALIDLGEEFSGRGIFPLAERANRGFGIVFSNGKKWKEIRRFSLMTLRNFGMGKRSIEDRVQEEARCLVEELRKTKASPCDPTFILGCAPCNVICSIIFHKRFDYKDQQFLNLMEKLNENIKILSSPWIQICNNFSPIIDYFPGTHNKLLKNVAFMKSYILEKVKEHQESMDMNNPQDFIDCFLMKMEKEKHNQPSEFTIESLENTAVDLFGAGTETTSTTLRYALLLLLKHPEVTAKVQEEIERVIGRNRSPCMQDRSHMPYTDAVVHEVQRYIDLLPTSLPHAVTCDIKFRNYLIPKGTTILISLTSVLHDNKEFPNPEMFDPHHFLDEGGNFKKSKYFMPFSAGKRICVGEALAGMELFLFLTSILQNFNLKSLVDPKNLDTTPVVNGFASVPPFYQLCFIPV
Procedure, shortened: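 CYP2C9 activity was measured with a P450-Glo proluciferin substrate. Enzyme–substrate mix was held with compound for 10 min at room temperature, then NADPH regeneration solution was added for 1 h at 37C. Luciferin product was read as luminescence.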

[13] = target: Cytochrome P450 1A2 (Homo sapiens) (UniProt P05177); test: Cytochrome P450 Family 1 Subfamily A Member 2 (CYP1A2) small molecule antagonists: luciferase reporter qHTS assay (AID 1671199); note: nearly all actives have a fitted effect of over 50% in size; note: potency is the fitted concentration of half-maximal effect
Sequence of Cytochrome P450 1A2 (Homo sapiens) (P05177 whole entry, looked up): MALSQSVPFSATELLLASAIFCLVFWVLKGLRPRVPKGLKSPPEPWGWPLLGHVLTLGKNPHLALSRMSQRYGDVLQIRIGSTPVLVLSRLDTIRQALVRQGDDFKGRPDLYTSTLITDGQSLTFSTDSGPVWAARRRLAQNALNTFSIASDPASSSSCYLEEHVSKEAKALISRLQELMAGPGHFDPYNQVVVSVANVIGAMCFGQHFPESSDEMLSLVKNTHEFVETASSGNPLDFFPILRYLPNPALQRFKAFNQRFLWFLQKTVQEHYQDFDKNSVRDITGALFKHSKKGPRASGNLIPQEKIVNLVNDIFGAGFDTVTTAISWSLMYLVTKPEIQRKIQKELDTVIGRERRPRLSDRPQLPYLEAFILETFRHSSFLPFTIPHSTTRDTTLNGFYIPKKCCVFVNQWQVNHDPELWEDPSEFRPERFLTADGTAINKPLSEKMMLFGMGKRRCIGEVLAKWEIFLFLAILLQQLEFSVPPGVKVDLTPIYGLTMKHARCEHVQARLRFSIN
Procedure, shortened: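 Luminescence from luciferin formed by CYP1A2 from a proluciferin substrate, read 20 min after detection reagent. Compound was pre-incubated 10 min with enzyme-substrate, and reaction started with NADPH regeneration solution for 1 h at room temperature; furafylline control.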

[14] = target: Cytochrome P450 3A4 (Homo sapiens) (UniProt P08684); test: Cytochrome P450 Family 3 Subfamily A Member 4 (CYP3A4) small molecule antagonists: luciferase reporter qHTS assay (AID 1671201); note: nearly all actives have a fitted effect of over 50% in size; note: potency is the fitted concentration of half-maximal effect
Sequence of Cytochrome P450 3A4 (Homo sapiens) (P08684 whole entry, looked up): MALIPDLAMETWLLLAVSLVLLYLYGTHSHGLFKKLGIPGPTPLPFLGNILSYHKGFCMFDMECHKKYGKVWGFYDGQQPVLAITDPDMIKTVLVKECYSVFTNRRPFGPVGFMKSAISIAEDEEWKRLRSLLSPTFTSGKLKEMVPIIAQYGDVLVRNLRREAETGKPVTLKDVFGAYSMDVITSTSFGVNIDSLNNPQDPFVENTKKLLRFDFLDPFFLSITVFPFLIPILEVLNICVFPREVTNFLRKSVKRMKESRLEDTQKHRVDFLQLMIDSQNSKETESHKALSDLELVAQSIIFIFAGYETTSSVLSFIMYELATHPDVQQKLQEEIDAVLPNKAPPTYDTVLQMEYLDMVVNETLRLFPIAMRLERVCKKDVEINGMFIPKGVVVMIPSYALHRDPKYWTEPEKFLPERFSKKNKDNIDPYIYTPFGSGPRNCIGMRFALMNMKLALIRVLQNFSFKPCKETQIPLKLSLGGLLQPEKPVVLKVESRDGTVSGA
Procedure, shortened: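 Proluciferin-to-luciferin conversion by CYP3A4, NADPH-regenerated, 1 h RT; luminescence read as RLU. Ketoconazole as control.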

[15] = Human pregnane X receptor (PXR) small molecule agonists, qHTS cell viability counter screen (AID 1346977); note: nearly all actives have a fitted effect of over 50% in size
Procedure, shortened: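 Tox21 qHTS format; PXR-Luc HepG2, 2,000/well, charcoal-stripped FBS 5%. Cpd exposure 24hr. Read: CellTiter-Fluor fluorescence, multiplexed with luciferase.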

[16] = Caspase-3/7 induction in CHO-K1 cells by small molecules, qHTS cell viability counter screen (AID 1346979); note: nearly all actives have a fitted effect of over 35% in size
Procedure, shortened: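 CellTiter-Fluor viability check, qHTS format: wild-type CHO-K1, 16hr compound treatment, 1hr reagent incubation, fluorescence read.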

[17] = Caspase-3/7 induction in HepG2 cells by small molecules, qHTS cell viability counter screen (AID 1346981); note: series mostly up to about 92 µM; nearly all actives have a fitted effect of over 30% in size
Procedure, shortened: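 CellTiter-Fluor fluorescence measured viability in the same wells used for Caspase-Glo 3/7. HepG2 (wild type) at 2,000 cells/well were pre-incubated 5 hr, dosed, and given reagent at 16 hr, with 1 hr further at 37C.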

[18] = target: Cytochrome P450 2C19 (Homo sapiens) (UniProt P33261); test: Cytochrome P450 Family 2 Subfamily C Member 19 (CYP2C19) small molecule antagonists: luciferase reporter qHTS assay (AID 1671197); note: nearly all actives have a fitted effect of over 65% in size; note: potency is the fitted concentration of half-maximal effect
Sequence of Cytochrome P450 2C19 (Homo sapiens) (P33261 whole entry, looked up): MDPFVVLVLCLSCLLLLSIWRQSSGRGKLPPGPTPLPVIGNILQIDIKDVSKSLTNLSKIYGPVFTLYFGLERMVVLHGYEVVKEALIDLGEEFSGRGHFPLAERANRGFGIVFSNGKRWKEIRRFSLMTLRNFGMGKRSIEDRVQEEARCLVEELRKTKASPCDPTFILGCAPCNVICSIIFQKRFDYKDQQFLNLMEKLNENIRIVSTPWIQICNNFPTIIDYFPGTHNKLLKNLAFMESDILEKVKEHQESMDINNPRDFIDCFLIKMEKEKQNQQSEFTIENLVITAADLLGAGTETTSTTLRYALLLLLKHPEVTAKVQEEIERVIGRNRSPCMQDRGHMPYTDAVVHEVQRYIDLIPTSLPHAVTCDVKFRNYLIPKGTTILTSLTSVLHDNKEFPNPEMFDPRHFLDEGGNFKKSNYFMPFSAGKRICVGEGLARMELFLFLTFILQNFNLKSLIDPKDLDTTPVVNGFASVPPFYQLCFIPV
Procedure, shortened: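 Quantitative high-throughput screen of the Tox21 library using CYP2C19 with proluciferin substrate. Reaction: NADPH regeneration, 37C, 1 h, after 10 min compound preincubation at room temperature. Readout: luminescence.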

[19] = target: Voltage-gated inwardly rectifying potassium channel KCNH2 (Homo sapiens) (UniProt Q12809); test: Human Ether-a-go-go-Related Gene (hERG) channel small molecule antagonists: fluorescence cell-based qHTS assay (AID 1671200)
Sequence of Voltage-gated inwardly rectifying potassium channel KCNH2 (Homo sapiens) (Q12809 whole entry, looked up): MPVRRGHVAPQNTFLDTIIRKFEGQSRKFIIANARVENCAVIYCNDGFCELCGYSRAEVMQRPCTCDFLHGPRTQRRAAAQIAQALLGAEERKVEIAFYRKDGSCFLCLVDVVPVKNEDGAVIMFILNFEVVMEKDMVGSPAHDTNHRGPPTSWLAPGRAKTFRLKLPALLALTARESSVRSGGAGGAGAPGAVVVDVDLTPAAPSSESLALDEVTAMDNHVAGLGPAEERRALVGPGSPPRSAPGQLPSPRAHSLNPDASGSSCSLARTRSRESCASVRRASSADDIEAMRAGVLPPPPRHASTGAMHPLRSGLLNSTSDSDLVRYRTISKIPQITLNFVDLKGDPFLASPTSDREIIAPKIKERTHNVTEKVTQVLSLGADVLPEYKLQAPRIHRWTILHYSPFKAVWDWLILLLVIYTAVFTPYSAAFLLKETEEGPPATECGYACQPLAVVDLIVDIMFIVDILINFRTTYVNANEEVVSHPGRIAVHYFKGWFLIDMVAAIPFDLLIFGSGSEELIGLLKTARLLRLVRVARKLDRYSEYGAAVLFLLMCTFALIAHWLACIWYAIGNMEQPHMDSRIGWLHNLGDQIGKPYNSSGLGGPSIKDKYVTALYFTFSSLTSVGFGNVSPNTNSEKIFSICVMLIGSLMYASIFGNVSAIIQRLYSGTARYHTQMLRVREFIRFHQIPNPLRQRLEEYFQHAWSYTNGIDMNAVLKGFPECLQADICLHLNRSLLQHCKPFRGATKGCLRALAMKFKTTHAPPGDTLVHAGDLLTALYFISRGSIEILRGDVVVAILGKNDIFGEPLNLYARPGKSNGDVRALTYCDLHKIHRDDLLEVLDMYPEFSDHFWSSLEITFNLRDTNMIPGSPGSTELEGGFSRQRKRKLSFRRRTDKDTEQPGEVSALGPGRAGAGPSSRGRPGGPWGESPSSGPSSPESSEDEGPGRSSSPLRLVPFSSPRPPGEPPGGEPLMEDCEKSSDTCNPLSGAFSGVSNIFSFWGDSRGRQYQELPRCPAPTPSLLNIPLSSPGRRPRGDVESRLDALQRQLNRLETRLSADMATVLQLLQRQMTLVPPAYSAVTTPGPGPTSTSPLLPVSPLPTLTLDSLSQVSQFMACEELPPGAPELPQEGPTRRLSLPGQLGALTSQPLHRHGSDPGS
Procedure, shortened: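 Kinetic two-minute fluorescence traces, sampled at 1 s, were collected following thallium stimulus of U2OS cells (1000 per well) that had been cultured overnight at 37 C and loaded with FluxOR II.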

| SMILES | outcome [1] | outcome [2] | outcome [3] | outcome [4] | outcome [5] | outcome [6] | outcome [7] | Potency [8] | max activation [9] [%] | Potency [10] | Potency [11] | Potency [12] | Potency [13] | Potency [14] | outcome [15] | Potency [16] | outcome [17] | Potency [18] | Potency [19] |
| --- | --- | --- | --- | --- | --- | --- | --- | --- | --- | --- | --- | --- | --- | --- | --- | --- | --- | --- | --- |
| C=CCN1C[C@H](C(=O)N(CCCN(C)C)C(=O)NCC)C[C@@H]2c3cccc4[nH]cc(c34)C[C@H]21 | inactive | inactive | inactive | inactive | inactive | inactive | inactive | 29.8 µM (active) | -1.45 | 12.6 µM (active) | 2.45 µM (active) | inactive | inactive | 0.977 µM (active) | – | – | – | – | – |
| CC(C)Nc1ccccc1 | inactive | inactive | inactive | inactive | inactive | – | inactive | inactive | – | – | inactive | inactive | – | inactive | inactive | inactive | inactive | inactive | inactive |
| COC(=O)/C=C\C(=O)O | inactive | inactive | inactive | – | inactive | inactive | inactive | inactive | – | – | inactive | inactive | – | inactive | inactive | inactive | inactive | inactive | inactive |
| NCCOCCN | inactive | inactive | inactive | – | inactive | inactive | inactive | inactive | – | – | – | inactive | 17.8 µM (active) | inactive | inactive | inactive | inactive | 71 µM (active) | inactive |
| Cc1ncc([N+](=O)[O-])n1CC(C)O (stereo unspecified) | inactive | inactive | inactive | inactive | inactive | – | – | inactive | -2.68 | inactive | inactive | inactive | inactive | inactive | inactive | inactive | inactive | inactive | inactive |
| CC(C)(C)NC[C@H](O)COc1cccc2c1CCCC2=O | inactive | inactive | inactive | inactive | inactive | – | inactive | inactive | 0.088 | inactive | – | – | – | inactive | inactive | inactive | inactive | inactive | inactive |
